Assay results taken from PubChem BioAssay.
Unmarked numbers belong to inactive results. No rule for the calls is given here.

Assay: hESC survival regulators, cell-based (AID 493140);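 also: cells exposed to compounds for four days before counting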
Details: human embryonic stem cell survival screen; hits give high values

Point of comparison: `NCC[C@H](O)C(=O)NC1CC(N)C(OC2OC(CN)C(O)C(O)C2O)C(O)C1OC1OC(CO)C(O)C(N)C1O` (stereo partly specified), survival 1.75. Against it:
- CCC(=O)OC1C(C)OC(OC2C(C)OC(O[C@H]3[C@@H](CC=O)C[C@@H](C)[C@@H](O)/C=C/C=C/C[C@@H](C)OC(=O)C[C@@H](OC(=O)CC)[C@@H]3OC)C(O)C2N(C)C)CC1(C)O (stereo partly specified) — higher, 16.6
- CC1CCC2(OC1)O[C@H]1C[C@H]3[C@@H]4CC[C@H]5C[C@@H](O)CC[C@]5(C)[C@H]4CC(=O)[C@]3(C)[C@H]1[C@@H]2C (stereo partly specified) — higher, 3.25
- c1ccc2c3c([nH]c2c1)C1C2CCC(C4CCCNC42)N1CC3 (stereo unspecified) — lower, 1.58
- CC(C)N1CCN(c2ccc(OC[C@@H]3CO[C@@](Cn4cncn4)(c4ccc(Cl)cc4Cl)O3)cc2)CC1 — higher, 7.75
- CC1OC(O[C@H]2/C=C/C=C/C=C/C=C/C=C/C=C/C=C/[C@H](C)[C@@H](O)[C@@H](C)[C@H](C)OC(=O)C[C@H](O)C[C@H](O)CC[C@@H](O)[C@H](O)C[C@H](O)C[C@]3(O)C[C@H](O)[C@@H](C(=O)O)[C@H](C2)O3)C(O)C(N)C1O (stereo partly specified) — higher, 10.9
- CC[C@H](C)[C@H]1O[C@]2(CC[C@@H]1C)C[C@@H]1C[C@@H](C/C=C(\C)C(O[C@H]3C[C@H](OC)[C@@H](O[C@H]4C[C@H](OC)[C@@H](O)[C@H](C)O4)[C@H](C)O3)[C@@H](C)/C=C/C=C3\CO[C@@H]4[C@H](O)C(C)=C[C@@H](C(=O)O1)[C@]34O)O2 (stereo partly specified) — higher, 17.6
- NCC1OC(OC2C(N)CC(N)C(O)C2O[C@@H]2O[C@H](CO)[C@H](O)C2O)C(N)C(O)C1O (stereo partly specified) — lower, 0.167
- CC[C@H]1OC(=O)[C@H](C)[C@@H](OC2CC(C)(OC)C(O)C(C)O2)[C@H](C)[C@@H](OC2OC(C)CC(N(C)C)C2O)[C@](C)(O)C[C@@H](C)/C(=N\OCOCCOC)[C@H](C)[C@@H](O)[C@]1(C)O (stereo partly specified) — higher, 6.25
- COc1ccc(CC(N)C(=O)N[C@@H]2C(O)[C@H](n3cnc4c(N(C)C)ncnc43)O[C@@H]2CO)cc1 (stereo partly specified) — lower, 0.083
- CC1O[C@H](O[C@]2(O[C@H]3CC[C@@]4(C)C(=CC[C@H]5[C@@H]6C[C@H]7[C@H]([C@H](C)[C@H]8CC[C@H](C)CN87)[C@@]6(C)CC[C@@H]54)C3)C[C@@H](O[C@@H]3OC(CO)[C@@H](O)[C@@H](O)C3O)[C@@H](O)C(CO)O2)C(O)[C@@H](O)[C@H]1O (stereo partly specified) — higher, 4.89
- COc1cc([C@@H]2c3cc4c(cc3[C@@H](O[C@@H]3O[C@@H]5CO[C@@H](C)O[C@H]5[C@H](O)[C@H]3O)C3COC(=O)[C@@H]32)OCO4)cc(OC)c1O (stereo partly specified) — lower, 0.25
- CC(=O)Nc1c(I)c(C(=O)NC2[C@H](O)OC(CO)[C@@H](O)[C@H]2O)c(I)c(N(C)C(C)=O)c1I (stereo partly specified) — higher, 16.9
- O=C(O)c1cc2ccccc2c(Cc2cc3ccccc3c(C(=O)O)c2O)c1O (tested in a mixture with another compound) — higher, 7.75
- C=C1CC23CC4C5[C@@]6(C)C[C@H](OC(=O)c7ccccc7)[C@@H](OC(C)=O)[C@@]57C2[C@H](OC(C)=O)[C@@H]1[C@H](O)[C@H]3[C@H]7N4C6 — higher, 4.92
- CCCCC[C@H](O)/C=C/C=C\CCCCCCCCCC(=O)O — higher, 73.3
- CO[C@@H]1[C@@H](OC2OC(C)C(OC3CC(C)(O)C(OC(=O)CC(C)C)C(C)O3)C(N(C)C)C2O)[C@@H](CC=O)C[C@@H](C)[C@@H](O)/C=C/C=C/C[C@@H](C)OC(=O)C[C@H]1OC(C)=O (stereo partly specified) — higher, 16.8
- NCC1OC(OC2C(N)CC(N)C(OC3OC(CO)C(O)C(N)C3O)C2O)C(O)C(O)C1O (stereo unspecified) — higher, 5.58
- COC1CC(O[C@H]2[C@H](C)[C@@H](OC3OC(C)CC(N(C)C)C3O)[C@@H](C)C[C@]3(CO3)C(=O)[C@H](C)[C@@H](O)[C@@H](C)[C@@H](C)OC(=O)[C@@H]2C)OC(C)C1O (stereo partly specified) — higher, 26.4
- CC[N+]1(C)C2CCC1CC(OC(=O)[C@H]1CCC(C(=O)OC3CC4CCC(C3)[N+]4(C)CC)(c3ccccc3)c3ccccc31)C2 (stereo partly specified) — higher, 4.5
- COc1ccc([C@@H]2CC(=O)c3c(O)cc(O[C@@H]4OC(CO[C@@H]5OC(C)[C@H](O)[C@H](O)C5O)[C@@H](O)[C@@H](O)C4O)cc3O2)cc1O (stereo partly specified) — higher, 9.92
